Experimental data reported in ChEMBL document CHEMBL3988442, “University of Dundee, Small-Polar-MMV Screening Library” (2021).
Screen size: about 53,000 compounds; about 900 (1.7%) showed an effect of 50% or more. For the sample, strong results were picked, then their nearest neighbours and some compounds at random.

System: Mycobacterium tuberculosis
Test: Cornell - Phenotypic assay to identify agents that inhibit growth of Mycobacterium tuberculosis
Format: functional
Parameters: scale not given: direction of the effect not stated beside the values
Conditions: 10 mM as filed; unlikely as a test dose

| SMILES | Percent Effect |
| --- | --- |
| COc1c(CC2CC(C(=O)O)=NO2)c(Br)c2c(c1OC)OCO2 (stereo not given) | 14.91% |
| Cc1nc2c(NC(CC(C)(C)C)c3cccnc3)ncnc2o1 (stereo not given) | -7.649% |
| CCC1CCCN(S(=O)(=O)c2cnc3onc(C)c3c2)C1 (stereo not given) | 54.72% |
| Cc1ccc(-c2cc(CS(=O)(=O)NC3CCCNC3=O)on2)cc1 (stereo not given) | -20.71% |
| COC(=O)COn1c(OC)nc2ccccc2c1=O | 32.68% |
| Cc1cccc(CN2CCC3(CCN(c4ccccn4)C3)C2=O)c1.O=C(O)C(F)(F)F (stereo not given) | 27.3% |
| O=C(NCCCOCC1CCCO1)c1cccnc1N1CCCC1 (stereo not given) | 105.2% |
| CCc1ccc(-c2cn3c(C(=O)NCC(C)C(=O)NC)csc3n2)cc1 (stereo not given) | 9.06% |
| O=S(=O)(c1ccccc1Br)N1CCC2(CC1)OCCS2 | 54.27% |
| Cc1cc(N2CCOCC(Cc3ccc4[nH]ccc4c3)C2)ncn1 (stereo not given) | 26.85% |
| Cc1nn(C)c(N(C)C)c1CNC(C)c1cccc(OC(C)C)c1 (stereo not given) | 54.17% |
| Cc1ccc2c(c1)[C@@H](CC(=O)N(C)C)CCO2 | 3.607% |
| CN(C)C(=O)CNC(=O)c1ccn(-c2ccc3ccccn23)n1 | 8.811% |
| CCNc1ncc(C(=O)N[C@H](C(N)=O)c2ccccc2)cn1 | -10.46% |
| CC(=O)N1CCCC(c2nc(N(C)C)ncc2-c2ccccc2)C1 (stereo not given) | 12.04% |
| OCCN1CCC(c2csc(Nc3cnccn3)n2)CC1 | -21.31% |
| N#CC1COCCN1C(=O)c1cccc2cc[nH]c12 (stereo not given) | 15.8% |
| CC(=O)N[C@H]1CN(S(=O)(=O)N(C)Cc2ccccc2)C[C@@H]1C1CC1 | 14.84% |
| NC(=O)C1=NC2=NS(=O)(=O)c3ccccc3N2N1Cc1ccc(Br)cc1 | 106.5% |
| N#Cc1ccc(S(=O)(=O)Nc2ccccc2C#N)cn1 | 63.63% |
| CSc1ccc(C)c(C(=O)Nc2c(C(N)=O)n[nH]c2C)c1 | -17.81% |
| CCN1CCN(C(=O)NCc2cccnc2-n2cccn2)CC1 | -23.25% |
| CCc1ncc(CN2C[C@@H]3C[C@@H](O)CN3C[C@@H]2Cc2ccccc2)cn1 | 42.85% |
| CN(Cc1nc(C(F)(F)F)cs1)C(=O)CCc1ccccn1 | 3.481% |
| CCOC(=O)[C@]12CCCN(Cc3cccs3)C[C@H]1CN(CCOC)C2.O=C(O)C(F)(F)F.O=C(O)C(F)(F)F | 11.02% |
| CN(C)C(=O)C1(C)CN(Cc2cn(C)c3ccccc23)CCO1 (stereo not given) | 34.96% |
| Cc1nc[nH]c1CN1CCN(C(=O)C2(C)CC2)[C@H]2CS(=O)(=O)C[C@H]21 | 10.63% |

| SMILES | Percent Effect |
| --- | --- |
| COC(=O)[C@H](C)NC(=O)CSCc1nc2sc(C(C)C)cc2c(=O)[nH]1 | 57.77% |
| CCCc1nc(N2CCCCCC2)c2c(n1)c(C)nn2CC | 68.4% |
| COc1ccc(NC(=O)N2CCC(c3noc(C)n3)CC2)cc1C | 55.08% |
| Cc1cnn(C2CN(Cc3nc(-c4ccsc4)no3)C2)c1 | 18.79% |
| Fc1cccc(N2CCCC3(CN(Cc4ccccn4)CCO3)C2)c1.O=C(O)C(F)(F)F.O=C(O)C(F)(F)F.O=C(O)C(F)(F)F (stereo not given) | 43.65% |
| Cc1csc(CN2CC(CO)Oc3ccccc32)n1 (stereo not given) | 26.95% |
| CCc1ccc(C(=O)NCC2CCCN2CC)o1 (stereo not given) | 3.045% |
| Fc1cccc(N2CCCC3(CN(Cc4ccco4)CCO3)C2)c1.O=C(O)C(F)(F)F.O=C(O)C(F)(F)F (stereo not given) | 14.41% |
| O=C(O)C(F)(F)F.O=C(O)C(F)(F)F.c1cnc(N2CCO[C@H]3CN(Cc4ccsc4)C[C@H]32)nc1 | 5.511% |
| COc1ccc(N2CCC(NCc3csc(C(C)C)n3)CC2)cc1 | 77.68% |
| CCCS(=O)(=O)N1CCC(NC(=O)c2cc(CC)c(C)s2)CC1 | -14.58% |
| Cc1nn2cc(CNc3nccc(CCC(F)(F)F)n3)nc2s1 | 14.28% |
| CN(C)S(=O)(=O)N1CCN(c2ccnc(N3CCCC3)n2)CC1 | 12.56% |
| CCOc1ccc(NC(=O)N2CCOC(C(N)=O)C2)cc1C (stereo not given) | -10.8% |
| Cc1cc(O)cc(C2CCCN2C(=O)c2ccncc2)n1 (stereo not given) | 3.916% |
| Cn1nc(CN2CCCN(C3CCCC3)CC2)c2c(Cl)cccc21 | 60.03% |
| COc1ccccc1CN(C)C(=O)CN1CC(n2nc(C)cc2C)C1 | 65.44% |
| CN(Cc1cnccn1)S(=O)(=O)c1ccc(C(F)(F)F)nc1 | -14.08% |
| CCC(C)(CCO)NC(=O)c1ccon1 (stereo not given) | -22.18% |
| Cc1nc(-c2ccncc2)ncc1C(C)NC(=O)Cn1ccccc1=O (stereo not given) | -23.83% |
| O=C(c1cc(C2CC2)[nH]n1)N1CCN(Cc2ccsc2)CC1 | 6.464% |
| CC(=O)N1CCC2(CCN(S(=O)(=O)c3ccccc3)CC2)C1 | -13.67% |
| Cc1ccc2nnc(C(=O)NCC3CCCC3)nc2c1 | 99.7% |
| Cc1nc(N2CCOCC2)nc(C)c1NS(=O)(=O)c1ccccc1 | 18.03% |
| CCOc1ncccc1NC(=O)N1CCC(n2cncn2)CC1 | 14.59% |
| CC(C)(C)C(=O)N1C[C@@H](F)[C@@H](OCc2nc3ccccc3o2)C1 | 16.14% |
| Cc1cc2c(cc1Cl)C=CC1(CCN(CC(=O)N3CCOCC3)CC1)O2 | -15.66% |

| SMILES | Percent Effect |
| --- | --- |
| O=C(NCCn1cnnc1C1CC1)c1c(O)cc(F)cc1F | -13.58% |
| CS(=O)(=O)N[C@@H]1CN(C(=O)c2cnccn2)[C@@H]2CCCO[C@@H]21 | -34.02% |
| Cn1c(Cn2cccn2)nnc1C1CCN(Cc2cccnc2)CC1 | -9.114% |
| Cc1ccc(CN2CC[C@@H]3[C@@H]2CCN3C(=O)Cc2cccs2)o1.O=C(O)C(F)(F)F | 2.395% |
| CCCC(NC(=O)c1occc1C)c1nnn[nH]1 (stereo not given) | -83.42% |
| O=C(Cn1ccc2c(Cl)cccc21)Nc1nc[nH]n1 | 5.076% |
| Cc1cccc(C(=O)N2C[C@H](NS(C)(=O)=O)[C@@H]3OCCC[C@@H]32)n1 | 2.201% |
| Cc1cc(CN2CCCC2)cc(Oc2nc(C)cnc2C)c1 | -0.05473% |
| CC(Cc1ccco1)NS(=O)(=O)N1CCCCC1 (stereo not given) | 35.85% |
| COc1ccc(N(c2ccc(C)cc2)c2ccc(C(=O)O)s2)cc1 | 2.836% |
| CC(NC(=O)OC(C)(C)C)c1nnc(S(=O)(=O)Cc2ccccc2Cl)o1 (stereo not given) | 105.8% |
| COc1cc(C(=O)NS(=O)(=O)c2cccc(C#N)c2)ccc1C | 15.37% |
| Cc1ccsc1CN(c1nc(CCN)nc2ccccc12)C1CC1 | 64.64% |
| Cn1cc(-c2csc(N3CCN(C(=O)OC(C)(C)C)CC3)n2)cn1 | 78.03% |
| CCOc1ccc(Cc2c(O)nc(SC)n(-c3ccccc3)c2=O)cc1 | 8.957% |
| NC(=O)C(NC(=O)c1ccc(NC2CC2)nc1)c1ccccc1 (stereo not given) | -20.48% |
| CCN1CCC2(CC1)CN(CCO)c1ccccc12 | -37.58% |
| Cc1noc(C(C)N2CCN(CC(=O)N3CCOCC3)CC2)n1 (stereo not given) | -22.01% |
| CO[C@@H]1CC[C@@H](NS(=O)(=O)c2cn(C)nc2C)[C@H]1O | 50.32% |
| Cc1cnc(-c2nc(O)c3c(n2)CN(C(=O)C2CCCC2)CC3)cn1 | -5.983% |
| Cc1ccc(C2CN(Cc3cccc4[nH]ccc34)CCO2)nc1 (stereo not given) | -22.89% |
| CCn1nc(C)c2c1cnn2CC(=O)N1CCN(C)CC1 | 13.07% |
| O=S(=O)(Cc1ccccc1Cl)N1CCC2(CC1)OCCS2 | 47.83% |
| CCNc1ncc(C(=O)NCc2ccc(F)c(C(F)(F)F)c2)cn1 | -33.7% |
| CN(Cc1cc2cc(F)ccc2[nH]1)c1cc(C2CCCNC2)ncn1 (stereo not given) | 13.11% |
| CC(C)CC(=O)N1CC[C@H]2C[C@H](c3nccs3)O[C@@H]2C1 | 29.2% |
| CN1CCC(Nc2ccc(Cl)cc2OCC(F)(F)F)C1=O (stereo not given) | 4.127% |

| SMILES | Percent Effect |
| --- | --- |
| CC1CCN(C(=O)CN2CC(c3nc(C4CC4)no3)C2)CC1.O=C(O)C(=O)O | -25.89% |
| CCOCC1CN(C(=O)c2ccnnc2)Cc2cnn(CC)c21.O=C(O)C(F)(F)F (stereo not given) | 10.27% |
| Cc1csc(CNc2nc3c(s2)c(C)nn3C)n1 | 21.44% |
| CCOc1ccccc1CCC(=O)Nc1c(C)nn(C)c1C | -20.08% |
| CC(=O)N1CCN(c2cc(CCNC(=O)C(C)C)nc(C3CC3)n2)CC1 | -12.23% |
| Cc1oc(C)c(C(=O)NS(=O)(=O)c2ccc3c(c2)OCCCO3)c1C | 58.42% |
| COc1cccc(CNC(=O)Cn2ccc3c(C)nn(C)c3c2=O)c1 | 4.678% |
| COc1ccccc1C1CCN(C(=O)CN2C(=O)OC(C)(C)C2=O)CC1 | 53.49% |
| CCN(CC)C(=O)CSc1nnc(CCNC(=O)OC(C)(C)C)o1 | -12.06% |
| NC(=O)c1cn[nH]c1C1CCCN1C(=O)COc1ccccc1 (stereo not given) | 6.51% |
| CC(C)NC(=O)CCC(=O)N1CCC(c2noc3cc(F)ccc23)CC1 | -48.35% |
| Fc1ccc(N2CCC3(CC2)CC(OCc2cccnc2)CO3)cc1.O=C(O)C(F)(F)F (stereo not given) | 62.76% |
| COCc1nc2cc(NCc3cc[nH]n3)ccc2o1 | 106.8% |
| CC(C)CC(=O)N1CC(=O)N(Cc2ccco2)CC(O)C1 (stereo not given) | -16.35% |
| Cc1cc(C(F)(F)F)nc(CNc2cc(C)nc3cc(C)nn23)n1 | 13.97% |
| Nc1cc(N2CCCC(COc3ccc(F)cc3)C2)nc(N)n1 (stereo not given) | -4.088% |
| CNc1nc2c(s1)C(c1ccccc1F)CC(=O)N2 (stereo not given) | -4.667% |
| CC(C)(Oc1ccc(F)cc1)C(=O)NCc1ccco1 | 22.85% |
| COC(=O)C(NC(=O)c1ccc(N(C)C)nc1)c1ccccc1 (stereo not given) | 107.9% |
| O=C(NC1CC1)N1C[C@H]2CN(Cc3cccc(F)c3)C(=O)[C@H]2C1 | -1.024% |
| COc1c(CNCc2nnc3n2CCCCC3)c(C)nn1C.Cl | 31.65% |
| COc1cccc(N2CCN(Cc3ncc[nH]3)CC2=O)c1 | -18.02% |
| CC(C)c1nc(-c2cc(C(=O)NCCCO)c3ccccn23)cs1 | 21.42% |
| CCCOc1cccc(C(=O)N2CCCC(n3cncn3)C2)c1 (stereo not given) | 2.869% |
